In PubChem BioAssay (EPA / NIEHS):
Results filed as inconclusive are left out. Activity calls are given as the source filed them. How the source made its calls: active means hit-call score of the fitted dose curve at least 0.9, where 1 is the maximum; inconclusive means response in the unintended direction; inactive means score below 0.9.

target: human LYN Proto-Oncogene, Src family Tyrosine Kinase (LynA), LYN (gene 4067) (UniProt P07948); test: NVS_ENZ_hLynA: NovaScreen (NVS) Enzymatic Assay for human LYN Proto-Oncogene, Src family Tyrosine Kinase (LynA) (AID 2283173)
Summary of the method: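 Recombinant kinase with fluorescent substrate; product separated from substrate by electrophoretic mobility shift and read 1 h after dosing. Duplicate screen at 25 uM, then concentration-response up to 50 uM; activity scored as signal loss against DMSO.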

Chain of human LYN Proto-Oncogene, Src family Tyrosine Kinase (LynA), LYN (gene 4067) (P07948 whole entry, looked up): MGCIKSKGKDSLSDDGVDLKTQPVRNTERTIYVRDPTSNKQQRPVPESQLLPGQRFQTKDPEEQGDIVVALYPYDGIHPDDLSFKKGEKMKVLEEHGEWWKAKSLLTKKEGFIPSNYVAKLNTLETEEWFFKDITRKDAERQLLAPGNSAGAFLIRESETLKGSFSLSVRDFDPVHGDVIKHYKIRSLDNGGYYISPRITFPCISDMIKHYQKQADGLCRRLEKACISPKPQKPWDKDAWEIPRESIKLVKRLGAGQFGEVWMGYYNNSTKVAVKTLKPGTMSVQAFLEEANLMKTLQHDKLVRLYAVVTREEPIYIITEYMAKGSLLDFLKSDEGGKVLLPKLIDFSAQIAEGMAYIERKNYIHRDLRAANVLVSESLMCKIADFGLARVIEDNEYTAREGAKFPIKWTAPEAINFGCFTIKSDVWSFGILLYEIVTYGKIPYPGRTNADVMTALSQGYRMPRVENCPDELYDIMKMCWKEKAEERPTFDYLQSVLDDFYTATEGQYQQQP

| Compound | AC50 | outcome |
| --- | --- | --- |
| CCN(CC)CCOc1ccc(C(=C(Cl)c2ccccc2)c2ccccc2)cc1 | 19.8 µM (active) | – |
| O=C(N[C@@H](c1ccccc1)[C@@H]1CCCCN1)c1cccc(C(F)(F)F)c1Cl | – | inactive |
| O=C1NC(=O)C(c2ccccc2)(c2ccccc2)N1 | – | inactive |
| CN(C)C(=O)NC1(c2ccccc2)CCN(CCC[C@]2(c3ccc(Cl)c(Cl)c3)CCCN(C(=O)c3ccccc3)C2)CC1 | – | inactive |

target: Mitogen-activated protein kinase 3 (Homo sapiens) (UniProt P27361); test: NVS_ENZ_hMAPK3: NovaScreen (NVS) Enzymatic Assay for human Mitogen-Activated Protein Kinase 3 (MAPK 3) (AID 2283177)
Summary of the method: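 Chemicals were first tested in duplicate at 25 uM, with hits re-run as concentration series (max 50 uM). Recombinant enzyme activity, measured 1 h post-dose in a cell-free format, was read by fluorescence/mobility shift relative to DMSO.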

Chain of Mitogen-activated protein kinase 3 (Homo sapiens) (P27361 whole entry, looked up): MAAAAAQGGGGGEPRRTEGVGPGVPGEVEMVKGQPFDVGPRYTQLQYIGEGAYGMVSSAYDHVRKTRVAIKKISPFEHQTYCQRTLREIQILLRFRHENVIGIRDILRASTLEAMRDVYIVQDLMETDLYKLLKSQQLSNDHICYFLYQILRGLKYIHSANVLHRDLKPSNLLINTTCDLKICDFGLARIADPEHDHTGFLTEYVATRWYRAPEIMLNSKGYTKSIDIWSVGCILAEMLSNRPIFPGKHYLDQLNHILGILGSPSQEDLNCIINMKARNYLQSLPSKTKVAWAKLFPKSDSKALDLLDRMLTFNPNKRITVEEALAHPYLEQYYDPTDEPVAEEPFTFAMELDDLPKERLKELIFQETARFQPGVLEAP

| Compound | outcome |
| --- | --- |
| CCCCc1nc2cccnc2n1Cc1ccc(-c2ccccc2-c2nnn[nH]2)cc1 | inactive |
| C=CCCCCCCCCCCCC | inactive |
| NC=O | inactive |
| O=C1CCCCC1 | inactive |
| O=C(O)CC(O)(CC(=O)O)C(=O)O | inactive |
| CS(=O)(=O)c1ccc([C@@H](C[C@H]2CCC(=O)C2)C(=O)Nc2cnccn2)cc1Cl | inactive |
| NC(=Nc1ccccc1)Nc1ccccc1 | inactive |
| CN(C)C(=O)NC1(c2ccccc2)CCN(CCC[C@]2(c3ccc(Cl)c(Cl)c3)CCCN(C(=O)c3ccccc3)C2)CC1 | inactive |
| O=C(O)c1cccnc1 | inactive |

target: Collagenase 3 (Homo sapiens) (UniProt P45452); test: NVS_ENZ_hMMP13: NovaScreen (NVS) Enzymatic Assay for human Matrix Metalloproteinase-13 (MMP13) (AID 2283182)
Summary of the method: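 Recombinant MMP13 cleaving fluorescent substrate, cell-free, measured 1 h after dosing. Primary duplicate screen at 25 uM; actives tested in concentration-response up to 50 uM; loss of signal relative to DMSO.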

| Compound | AC50 | outcome |
| --- | --- | --- |
| CCCCc1nc2cccnc2n1Cc1ccc(-c2ccccc2-c2nnn[nH]2)cc1 | 24.1 µM (active) | – |
| CCc1cc(C2=C(C(=O)O)N(c3ccccc3C(F)(F)F)S(=O)(=O)c3ccccc32)cc2c1OCO2 | 29.6 µM (active) | – |
| Nc1nc(=S)c2[nH]cnc2[nH]1 | 27.1 µM (active) | – |
| CC(C)(C)c1ccccc1 | 19.4 µM (active) | – |
| Cn1cnc2c1c(=O)[nH]c(=O)n2C | – | inactive |
| O=C1c2c(O)cccc2Cc2cccc(O)c21 | 0.671 µM (active) | – |
| O=C(O)c1[nH]n(-c2ccc(S(=O)(=O)O)cc2)c(=O)c1N=Nc1ccc(S(=O)(=O)O)cc1 | 23.6 µM (active) | – |

target: human Matrix Metalloproteinase-7 (MMP7), MMP7 (gene 4316) (UniProt P09237); test: NVS_ENZ_hMMP7: NovaScreen (NVS) Enzymatic Assay for human Matrix Metalloproteinase-7 (MMP7) (AID 2283183)
Summary of the method: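 Compounds first tested at 25 uM in duplicate, then at up to 50 uM in concentration series if active. Protease activity measured by fluorescence intensity 1 h after dosing, with fitting relative to DMSO.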

Chain of human Matrix Metalloproteinase-7 (MMP7), MMP7 (gene 4316) (P09237 whole entry, looked up): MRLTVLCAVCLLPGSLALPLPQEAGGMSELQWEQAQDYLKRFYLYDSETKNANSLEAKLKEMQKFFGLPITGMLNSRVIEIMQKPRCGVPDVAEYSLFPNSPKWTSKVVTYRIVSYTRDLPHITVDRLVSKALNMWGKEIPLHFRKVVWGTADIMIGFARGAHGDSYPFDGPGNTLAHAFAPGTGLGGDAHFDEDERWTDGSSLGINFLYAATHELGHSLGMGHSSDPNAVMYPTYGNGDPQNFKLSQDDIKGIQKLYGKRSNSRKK

| Compound | outcome | AC50 |
| --- | --- | --- |
| CN(C)CCCN(C)CCCN(C)C | inactive | – |
| C#CC(O)C(CC)CCCC (configuration not stated) | inactive | – |
| Cc1ccc(-c2cc(C(F)(F)F)nn2-c2ccc(S(N)(=O)=O)cc2)cc1 | inactive | – |
| CCc1cc(C2=C(C(=O)O)N(c3ccccc3C(F)(F)F)S(=O)(=O)c3ccccc32)cc2c1OCO2 | inactive | – |
| Nc1nc(=S)c2[nH]cnc2[nH]1 | inactive | – |
| O=C1c2c(O)cccc2Cc2cccc(O)c21 | – | 20.3 µM (active) |
| O=C(O)c1[nH]n(-c2ccc(S(=O)(=O)O)cc2)c(=O)c1N=Nc1ccc(S(=O)(=O)O)cc1 | – | 12.3 µM (active) |
